Measured values taken from PubChem BioAssay (NCI).
About 83,000 compounds went through this panel and 20% of them were active in at least one assay; those are over-represented in the sample as a whole.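 Activity criterion: percent growth below 10, measured after cells in 96-well plates were exposed to a single compound concentration for 48 hours.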 The source made the active and inactive calls.

Key:
Assay in all cases: NCI-60 one-dose screen, 48 h (100 = growth as untreated, 0 = no growth, -100 = all killed)
Details in all cases: 10 µM unless noted
[1] = system: SR leukemia
[2] = system: RPMI-8226 leukemia
[3] = system: OVCAR-8 ovarian
[4] = system: OVCAR-5 ovarian
[5] = system: OVCAR-4 ovarian
[6] = system: SK-OV-3 ovarian
[7] = system: IGROV1 ovarian
[8] = system: OVCAR-3 ovarian
[9] = system: HS 578T breast
[10] = system: NCI/ADR-RES ovarian

Measured: growth

CN(C)c1ccc(N=Nc2ccc(Br)cn2)c(O)c1
inactive: [2] 11.9% | [3] 15.5% | [4] 59.6% | [6] 25.9% | [7] 16% | [8] 14.8% | [9] 64% | [10] 12.8%
active: [1] 3.15% | [5] 1.05%

COc1ccc(-c2cc(-c3ccc(Nc4ccnc5cc(Cl)ccc45)cc3)nc(N3CCOCC3)n2)cc1
active: [1] -18% | [2] -1.81% | [5] -52.1% | [8] 2.68% | [9] -11.4%
inactive: [3] 15.3% | [4] 135% | [6] 101% | [7] 103% | [10] 20.8%

Cn1nc(N)c2cc([C@@H]3Nc4ccc5[nH]ncc5c4[C@H]4C5CCC(C5)[C@@H]34)ccc21 (some centres undefined)
active: [8] -16.2% | [10] 3.15%
inactive: [1] 14.7% | [2] 47.8% | [3] 38.2% | [4] 35.1% | [5] 41.4% | [6] 41.7% | [7] 27.3% | [9] 20.6%

O=C1/C(=C/c2ccc(OCCCOc3ccc(Cl)cc3)cc2)N=C2SCCCN12
inactive: [1] 67.5% | [2] 45.6% | [3] 65.9% | [4] 102% | [5] 49.2% | [6] 105% | [7] 97.8% | [8] 71.3% | [9] 107% | [10] 67.4%

Cc1cc(Nc2ccc(C)c(Cl)c2)n2nc(C(F)(F)F)nc2n1
active: [5] -62.7% | [6] -50.5%
inactive: [1] 60.6% | [2] 51.6% | [3] 30.8% | [4] 55.4% | [7] 15.1% | [8] 15.2% | [9] 28.7%

O=C1Nc2ccc(Br)cc2C12Oc1ccccc1C1CC(c3ccc(F)cc3)=NN12 (centres undefined)
inactive: [1] 87.1% | [2] 84% | [3] 93.7% | [4] 111% | [5] 85.5% | [6] 102% | [7] 72.8% | [8] 96.3% | [9] 89.1% | [10] 97.3%

COc1cc(-c2ccc3c(c2)NC(=O)/C3=C\c2ccc[nH]2)ccc1O
inactive: [3] 18.5% | [4] 48.2% | [5] 52.4% | [6] 30.7% | [7] 26.3% | [9] 53.9% | [10] 12.7%
active: [1] 8.9% | [2] 6.57% | [8] 9.59%

COc1ccc(-c2n[nH]nc2-c2csc3ccccc23)cc1OC
inactive: [1] 21.3% | [2] 34.8% | [3] 36.9% | [4] 66.2% | [5] 49% | [6] 14.2% | [7] 48.8% | [8] 11.9% | [10] 13.5%
active: [9] 6.17%

OCCNc1nccc(N2CCN(c3ccnc4cc(Cl)ccc34)CC2)n1
inactive: [1] 17.4% | [2] 89.3% | [3] 94.6% | [4] 102% | [5] 77.5% | [6] 85.2% | [7] 55.7% | [8] 81.1% | [9] 92.1%

Cc1ccc(C2=NN3C(C2)c2cc(Br)ccc2OC32CCN(Cc3ccccc3)CC2)o1 (centres undefined)
inactive: [1] 90.2% | [2] 80.8% | [3] 98.8% | [4] 109% | [5] 94.3% | [6] 93.7% | [7] 82.1% | [8] 96.6% | [9] 92% | [10] 94%

CN1CCN(c2ccc(Nc3c4ccccc4nc4ccccc34)cc2)CC1
inactive: [1] 103% | [2] 121% | [3] 100% | [4] 102% | [5] 103% | [6] 112% | [7] 111% | [8] 110% | [9] 117%

O=[N+]([O-])c1ccc(Nc2nc(NCCN3CCOCC3)ncc2[N+](=O)[O-])cc1
inactive: [1] 107% | [2] 100% | [3] 99.5% | [4] 98.6% | [5] 85.4% | [6] 93.4% | [7] 81% | [8] 102% | [9] 87.8% | [10] 89.8%

O=C(Cn1cccc(Nc2ccccc2)c1=O)Nc1ccccc1
inactive: [1] 104% | [2] 100% | [3] 102% | [4] 90.1% | [5] 102% | [6] 104% | [7] 119% | [8] 115% | [9] 102%

CCOc1cc2ncc(C#N)c(Nc3ccc(OCc4cccc(F)c4)c(Cl)c3)c2cc1NC(=O)CC1CCSS1 (centres undefined)
active: [1] -9.65% | [5] -33.3% | [6] -93.6% | [7] -2.65%
inactive: [2] 62.4% | [3] 44.2% | [4] 84.1% | [8] 37.3% | [9] 55.9% | [10] 78.9%

O=c1ccccc(-c2ccc(Br)cc2)c1O
inactive: [3] 13% | [4] 54.9% | [5] 30% | [6] 19.7% | [7] 12.4% | [8] 25.8% | [9] 51.8%
active: [1] 4.69% | [2] 9.5% | [10] 7.78%

Cc1nn(-c2cc(=O)[nH]c3ccccc23)c(N)c1C#N
inactive: [1] 105% | [2] 99.9% | [3] 99.2% | [4] 101% | [5] 105% | [6] 111% | [7] 77.7% | [8] 106% | [9] 98.6% | [10] 108%

N#CN1CCC[C@H]1C(=O)N1CCc2c(-c3[nH]nc4ncccc34)cccc21
inactive: [2] 18.1% | [4] 56.3% | [5] 18.5% | [7] 17.1%
active: [1] 6.84% | [3] 1.11% | [6] -1.17% | [8] -32% | [9] -2.6% | [10] 8.38%

O=c1c2c3c(sc2nc(N/N=C/c2cn(-c4ccccc4)nc2-c2ccc(Cl)cc2)n1Cc1ccccc1)CCCC3
inactive: [1] 59.3% | [2] 119% | [3] 98.2% | [4] 121% | [5] 109% | [6] 102% | [7] 92.4% | [8] 106% | [9] 94.2% | [10] 108%

CCCc1cc(=O)n2c(C(=O)Nc3cccc(C(=O)OCC)c3)c(C(=O)Nc3ccc(F)cc3)sc2n1
active: [3] -19.2% [30 µM] | [5] 9.71% [30 µM] | [8] -4.26% [30 µM]
inactive: [1] 82.4% [30 µM] | [2] 57% [30 µM] | [4] 71.2% [30 µM] | [6] 62.2% [30 µM] | [7] 42.2% [30 µM] | [9] 14.3% [30 µM] | [10] 47.3% [30 µM]

CCN(CC)c1ccc2c(c1)Oc1nc(N)c(C#N)c(N)c1C2Sc1ccc(SC)cc1 (centres undefined)
active: [1] -18.8% | [2] -37.3% | [3] -7.42% | [4] -27.1% | [5] -2.7% | [6] -4.96% | [7] -13.9% | [8] -30.4%
inactive: [9] 26% | [10] 10.8%

Cc1cc(N2CCN(c3ccnc4cc(Cl)ccc34)CC2)nc(NC2CCCCC2)n1
active: [1] -24% | [2] -37.5%
inactive: [3] 60.3% | [4] 66.8% | [5] 33.2% | [6] 56.3% | [7] 18.6% | [8] 38.2% | [9] 57.9%

COc1ccc(C2Nc3c(c(C(C)(C)C)nn3-c3ccccc3)C(=O)CS2)cc1 (centres undefined)
inactive: [1] 87% | [2] 82.7% | [3] 98.4% | [4] 108% | [5] 114% | [6] 106% | [7] 84.3% | [8] 101% | [9] 118% | [10] 94.8%

C#CCOc1ccc2ncnc(Nc3cccc(CNC(=O)CCl)c3)c2c1
inactive: [1] 25.1% [8.25 µM] | [2] 37.7% [8.25 µM] | [3] 38.8% [8.25 µM] | [4] 65.9% [8.25 µM] | [5] 27.2% [8.25 µM] | [6] 48.1% [8.25 µM] | [8] 29.3% [8.25 µM] | [9] 37.8% [8.25 µM] | [10] 90.3% [8.25 µM]
active: [7] -5.04% [8.25 µM]

Cc1ccc2c(C(C[N+](=O)[O-])c3ccco3)c(-c3ccccc3)[nH]c2c1 (centres undefined)
active: [10] 7.41%
inactive: [1] 24% | [2] 27.4% | [3] 48.1% | [4] 54.9% | [5] 64.2% | [6] 21.7% | [7] 29% | [8] 14.2% | [9] 16.2%

Cc1nc(Nc2ccc(F)c(Cl)c2)sc1C(=O)O
active: [1] 5.95% | [2] 5.09%
inactive: [3] 14% | [4] 51.2% | [5] 21.7% | [6] 17.4% | [7] 19.3% | [8] 23% | [9] 18.7% | [10] 13.4%

COc1cc(-c2nn(-c3ccc(C)cc3)cc2C(=O)O)ccc1O
inactive: [1] 85.3% | [2] 90.9% | [3] 98.9% | [4] 113% | [5] 109% | [6] 94% | [7] 94.2% | [8] 93.4% | [9] 103% | [10] 94.5%

CN(C)CCCNc1c2ccccc2nc2ccccc12
inactive: [1] 86.9% | [2] 100% | [3] 92% | [4] 97.9% | [5] 87.4% | [6] 95.8% | [7] 97.5% | [8] 103% | [9] 75.7%
